The record followed here is PubChem BioAssay (NCI).

About 83,000 compounds went through this panel and 20% of them were active in at least one assay; those are over-represented in the sample as a whole.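 Values shown are percent growth following 48 h exposure of cells in 96-well plates to a single concentration of compound; below 10 was considered active.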 Values without a mark were called inactive. The source made the active and inactive calls.

Holding throughout (test): NCI-60 one-dose screen, 48 h (100 = growth as untreated, 0 = no growth, -100 = all killed)
Details in all cases: 10 µM unless noted

Experiment [1] relates to SK-MEL-2 melanoma.
In experiment [2] the test system is SN12C renal.
The test system of experiment [3] is UO-31 renal.
Experiment [4] relates to TK-10 renal.
Experiment [5] deals with ACHN renal.
The test system of experiment [6] is CAKI-1 renal.
Experiment [7] concerns A498 renal.
Experiment [8] deals with CCRF-CEM leukemia.
In experiment [9] the test system is MOLT-4 leukemia.
The subject of experiment [10] is SR leukemia.
The test system of experiment [11] is RPMI-8226 leukemia.
In experiment [12] the test system is OVCAR-8 ovarian.
Experiment [13] concerns OVCAR-5 ovarian.
Experiment [14] deals with OVCAR-4 ovarian.
For experiment [15], the system named is SK-OV-3 ovarian.
The test system of experiment [16] is IGROV1 ovarian.
The test system of experiment [17] is OVCAR-3 ovarian.
In experiment [18] the test system is HS 578T breast.
Experiment [19] concerns NCI/ADR-RES ovarian.

In the case of `CC(C)C(C)(C)C(=O)C(C)(C)C(C)(C)C`, the growth in experiment [1] is 99.9%; in experiment [2], 98.2%; in experiment [3], 95.5%; in experiment [4] it was 96.2%; in experiment [5], 99.3%; in experiment [6], 104%. Moreover, the growth in [7] is 83.9%; in [8], 107%; in [9], 110%; in [10], 100%; in experiment [11] it was 96.1%; in [12], 99.1%. Besides, the growth is 97.5% in experiment [13]; 117% in experiment [14]; 82.8% in experiment [15]; 105% in experiment [16]; 80.3% in experiment [17]; 93.9% in [18]. Moreover, the growth in experiment [19] is 104%.

As to `Nc1ccc(F)c(Cl)c1F`, the growth in experiment [1] was 108%; in experiment [2] it was 104%; in [3] it was 98.7%; in experiment [4] it was 108%; in experiment [5] it was 106%; in [6] it was 97.5%. Besides, the growth in experiment [7] is 95%; in [8], 99.4%; in experiment [9], 108%; in experiment [10] it was 101%; in experiment [11], 93.7%; in experiment [12], 108%. In addition, the growth in experiment [13] is 98.8%; in experiment [14], 112%; in [15], 113%; in [16] it was 116%; in experiment [17], 111%; in experiment [18], 96.4%. Moreover, in [19], the growth was 105%.

For `CC(O)C(F)(F)C(F)(F)C(F)(F)F` (configuration not stated), the growth was 111% in [1]; 110% in experiment [2]; 95.3% in experiment [3]; 102% in experiment [4]; 93.8% in [5]; 99.2% in experiment [6]. The growth was 120% in experiment [7]; 108% in [8]; 96.4% in experiment [9]; 97.6% in experiment [10]; 128% in experiment [11]; 110% in experiment [12]. In addition, the growth in [13] is 98.7%; in [14] it was 103%; in experiment [15], 118%; in experiment [16], 114%; in experiment [17], 121%; in experiment [18], 105%. In addition, the growth in experiment [19] is 110%.

For `O=[N+]([O-])c1ccc(-c2nc(N(CCO)CCO)c3ccccc3n2)o1`, the growth in experiment [1] is -62.7% (active); in experiment [2], 4.44% (active); in experiment [3] it was -40.6% (active); in experiment [4], -14.1% (active); in experiment [5], -14.5% (active); in experiment [6], -28.2% (active). For the same molecule, the growth was -77.1% (active) in [7]; 21.1% in [8]; 12.5% in experiment [9]; 2.69% (active) in experiment [10]; 4.26% (active) in [11]; 1.65% (active) in experiment [12]. In addition, the growth in experiment [13] was -5.6% (active); in experiment [14], -25.7% (active); in experiment [15], -4.36% (active); in experiment [17] it was -34.3% (active); in experiment [18] it was -41.8% (active); in experiment [19] it was 5.04% (active).

For `Cc1ccc2[nH]c3ccccc3c2c1`, the growth in experiment [1] is 109%; in experiment [2], 109%; in experiment [3], 91.3%; in experiment [4], 106%; in [5] it was 110%; in [6] it was 97.3%. Also, the growth in experiment [7] is 82.5%; in experiment [8], 92.8%; in [9], 94.4%; in experiment [10], 79.6%; in experiment [11], 106%; in [12] it was 98.4%. In addition, the growth was 105% in experiment [13]; 100% in experiment [14]; 113% in experiment [15]; 107% in experiment [16]; 104% in experiment [17]; 106% in experiment [18]. Further, the growth in [19] is 109%.

Take `CC(CC(CCC(=O)O)(c1ccccc1)c1ccccc1)N(C)C` (configuration not stated): the growth in experiment [1] was 104%; in experiment [2], 99.2%; in experiment [3] it was 91.4%; in [4], 98.2%; in [5] it was 106%; in experiment [6] it was 95%. Also, the growth was 95% in [7]; 98.9% in experiment [8]; 107% in [9]; 98.6% in experiment [10]; 109% in [11]; 94.4% in experiment [12]. For the same molecule, the growth in experiment [13] is 98.4%; in experiment [14], 96.1%; in experiment [15] it was 97.6%; in experiment [16], 107%; in experiment [17], 67.3%; in experiment [18], 106%. In addition, the growth in experiment [19] is 108%.

As for `Cc1ccc2nc(N)nnc2c1`, the growth in experiment [1] was 107%; in [2], 98.4%; in experiment [3], 87.5%; in [4], 108%; in [5], 108%; in experiment [6] it was 83.7%. The growth in experiment [7] was 95.2%; in experiment [8], 102%; in experiment [9] it was 100%; in experiment [11] it was 95.4%; in experiment [12] it was 112%; in experiment [13] it was 102%. The growth in experiment [14] is 108%; in experiment [16] it was 109%; in [17] it was 92.7%; in [18] it was 93.3%; in experiment [19], 96%.

Consider `COc1cc2c(c(OC)c1OC)-c1ccc(SC)c(=O)cc1[C@@H](NC1OC(CO)C(O)C(O)C1O)CC2` (some centres not stated), for which the growth was 4.69% (active) in [1]; 33.6% in experiment [2]; 34.4% in [3]; 42.1% in experiment [4]; 27.2% in experiment [5]; 18.7% in experiment [6]. In addition, the growth in experiment [7] is -14.3% (active); in experiment [8], 4.92% (active); in experiment [9] it was 1.36% (active); in experiment [10], -22.4% (active); in experiment [11] it was 19.7%; in experiment [13], 28.1%. Also, the growth in experiment [14] is 68.3%; in [15], 1.33% (active); in experiment [16], 14.8%; in experiment [17], -15.5% (active); in [18] it was 28.5%; in experiment [19], 7.19% (active).

Regarding `CC(=O)OC(C)c1cccc(C#N)c1` (configuration not stated), the growth in experiment [1] was 110%; in experiment [2] it was 99.1%; in [3], 85.1%; in experiment [4], 110%; in [5], 113%; in [6], 101%. Besides, the growth in experiment [8] is 97.7%; in experiment [9], 102%; in experiment [10], 104%; in experiment [11], 102%; in experiment [12] it was 103%; in experiment [13], 104%. Also, the growth was 109% in [14]; 93.8% in [15]; 115% in experiment [16]; 111% in [17]; 106% in experiment [18]; 106% in [19].

As to `O=C(O)c1ccc(OCc2ccccc2)cc1`, the growth in [1] is 101%; in experiment [2], 98.2%; in experiment [3] it was 89.6%; in [4], 96.7%; in [5], 94.3%; in experiment [6], 92.7%. Besides, the growth is 104% in experiment [8]; 98% in [9]; 99.8% in [10]; 97.5% in experiment [11]; 97.9% in experiment [12]; 93.5% in [13]. In addition, the growth is 102% in experiment [14]; 98.8% in experiment [15]; 91.1% in [16]; 118% in experiment [17]; 96% in experiment [18]; 104% in experiment [19].

Consider `CC(C)(N)CO[C@H]1C[C@H]2CC[C@@]1(C)C2(C)C`, for which the growth is 108% in experiment [1]; 100% in [2]; 91.8% in experiment [3]; 105% in [4]; 100% in experiment [5]; 81.7% in experiment [7]. For the same molecule, the growth was 105% in experiment [8]; 107% in [9]; 106% in experiment [10]; 108% in experiment [11]; 102% in experiment [12]; 95% in experiment [13]. The growth in [14] was 104%; in experiment [15], 112%; in experiment [16] it was 106%; in experiment [17], 93.6%; in [18] it was 81.9%; in experiment [19], 103%.

Turning to `Nc1ncnc(Nc2ccc(C(F)(F)F)cc2)n1`, the growth was 103% in [1]; 99.8% in experiment [2]; 97.8% in experiment [3]; 109% in [4]; 98.2% in experiment [5]; 93.2% in experiment [6]. Moreover, the growth in experiment [8] is 116%; in [9] it was 96.6%; in experiment [10], 102%; in experiment [11] it was 109%; in experiment [12] it was 102%; in experiment [13], 99.8%. For the same molecule, the growth in experiment [14] was 107%; in experiment [15], 100%; in experiment [16], 100%; in experiment [17], 113%; in experiment [18], 108%; in experiment [19], 104%.

As to `ON1CCCC1`, the growth in experiment [1] is 106%; in [2], 102%; in experiment [3], 95.5%; in experiment [4], 94%; in experiment [5], 109%; in experiment [6] it was 92.9%. The growth in experiment [7] was 97.5%; in experiment [9], 81%; in [10], 90.3%; in experiment [11] it was 88.2%; in experiment [12] it was 103%; in experiment [13], 103%. In addition, the growth was 107% in experiment [14]; 102% in experiment [15]; 108% in [16]; 112% in [17]; 102% in experiment [19].

As for `COc1cccc(N=CNc2cccc(OC)c2)c1`, the growth was 86.3% in [1]; 101% in [2]; 91.1% in experiment [3]; 113% in [4]; 86.2% in experiment [5]; 93.2% in experiment [7]. Further, the growth in experiment [8] was 94.7%; in [9], 90.9%; in [10], 93.6%; in experiment [11], 92%; in [12] it was 104%; in experiment [13], 103%. In addition, the growth in experiment [15] was 103%; in experiment [16], 96.7%; in experiment [17] it was 102%; in experiment [18] it was 105%; in [19], 91.4%.

Take `Nc1ncnc(Nc2ccccc2)n1`: the growth was 103% in experiment [1]; 105% in experiment [2]; 86.5% in experiment [3]; 110% in experiment [4]; 113% in [5]; 92.7% in experiment [6]. For the same molecule, the growth in experiment [7] is 128%; in [8], 104%; in experiment [9], 96.2%; in experiment [11], 96.7%; in [12], 106%; in experiment [13], 105%. For the same molecule, the growth in [14] is 109%; in experiment [15], 117%; in [16] it was 102%; in experiment [17], 117%; in [18], 102%; in [19] it was 111%.
